Compound activity as filed in PubChem BioAssay.
NadD block = NadD (S. aureus) enzyme inhibition | purified NadD enzyme, colorimetric absorbance read-out | inhibition, % at 20 µM | hit rate 0.78% among 360,000 | AID 602399; in the data active means inhibition above about 26%
GRIN3A LBD mod = NR3A (human) ligand-binding domain modulation | hit rate 2.5% among 340,000 | Tm shift relative to glycine control, % at 25 µM | NR3A LBD differential scanning fluorimetry, Tm shift; 0% = protein alone, 100% = glycine-bound protein | AID 1259313;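 active means melting temperature shift of at least 10% of the positive control shift, at one fixed dose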
rCAG RNA binder = binds r(CAG) RNA repeats; inhibition, % at 3 µM; AID 651821; hit rate 1.3% among 370,000; r(CAG) RNA repeat, TO-PRO-1 dye displacement fluorescence;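 active means inhibition above the plate cutoff, the mean of all test compounds on that plate plus 3 SD, cut at about 35% in these data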;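 further: 0% = DMSO alone and 100% = 100 µM mitoxantrone as full dye displacement; higher means more dye released from RNA so lower well fluorescence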
FAS TE block = blocks the thioesterase domain of human fatty acid synthase; P49327; recombinant FAS-TE, OMFH fluorogenic substrate, fluorescence endpoint; inhibition, % at 15 µM; hit rate 0.67% among 360,000; AID 602261;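 active means compounds whose normalised, plate-corrected inhibition of enzyme fluorescence in the single-dose primary screen is 50% or more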;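 further: 0% = DMSO with enzyme and 100% = substrate without enzyme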
Active calls of the source: *; x = not tested or not shown. Compounds with a hit are over-represented: about 4.3% of the library has one in this group of screens.

SMILES	NadD block	GRIN3A LBD mod	rCAG RNA binder	FAS TE block
Cc1[nH]n(-c2ccccc2)c(=O)c1C=Nc1ccc(S(=O)(=O)N=C(N)N)cc1	-10	0	7	-2
COC(=O)Nc1ccc(S(=O)(=O)N2CCC(C)CC2)cc1	-9	13*	-1	6
COc1ccc(CCN=C(N)NS(=O)(=O)c2ccc(C)c(C)c2)cc1OC	2	2	-3	-1
Cc1ccc(C(=O)C=Cc2ccc3c(c2)OCO3)c(C)c1	-4	x	1	1
COC(=O)[C@]12C[C@H](CC(=O)N3CCN(C(=O)c4ccco4)CC3)C(=O)N(Cc3ccc(Cl)cc3Cl)C1=C[C@H](C(C)(C)C)O[C@@H]2C	x	x	10	x
O=S1(=O)c2c(cccc2N2CCC[C@@H]2CO)O[C@H]2CCN1C2	x	x	4	x
CCCCCCN1CCS(=O)(=O)N(Cc2ccc(F)cc2)C(C(=O)OC)C1 (centres undefined)	x	x	3	x
Cc1cc(C(=O)N/N=C/c2ccc(-c3ccc(C)c(Cl)c3)o2)n[nH]1	22	15*	1	11
N#Cc1cc(-c2ccccc2)cnc1Sc1ccc(Cl)cc1	-1	0	0	37
O=[N+]([O-])c1cccc(C=NN=C2c3ccccc3-c3ccccc32)c1	0	1	0	28
CCn1c(SCC(=O)O)nnc1-c1cc2c(C)nn(-c3ccccc3)c2s1	-1	-1	27	-7
CCCCN(Cc1cc2cc(OC)ccc2[nH]c1=O)C(=O)c1ccccn1	1	13*	-9	-4
CSc1ccc(/C=N/NC(=O)c2ccc(O)cc2)cc1	2	26*	3	-8
O=C(Nc1ccc(-c2nc3c(ccc4ccccc43)o2)cc1)c1ccco1	-10	35*	5	4
Cc1cc(S(=O)(=O)N(Cc2ccc3c(c2)OCO3)CC2CCCO2)ccc1-n1cnnn1 (centres undefined)	-3	21*	-5	10
COc1ccc(CCNC(=O)C(=O)NCCC2CCCCN2S(=O)(=O)c2ccccc2)cc1 (centres undefined)	-8	11*	-4	13
O=S(=O)(NCc1cn(Cc2ccccc2)nn1)c1ccccc1Br	x	x	7	x
Cc1cc(C)nc(SCC(=O)Nc2ccc(S(=O)(=O)Nc3nccs3)cc2)n1	-5	1	12	-7
O=C(CSc1nc2ccc(Cl)cc2[nH]1)c1c[nH]c2ccccc12	3	12*	19	-6
COc1cc2c(cc1Cl)/C(=C\CCN(C)C)c1ccccc1S2	-7	18*	10	0
O=C(Nc1nnc(S(=O)(=O)N2CCCC2)s1)c1ccccc1Br	3	-10	9	-2
O=C(CSc1ccc(Cl)cc1)Nc1cccc(-c2nc3ccccc3[nH]2)c1	23	32*	1	0
O=C(CSc1nnc(-c2ccccc2)n1-c1ccc(Cl)cc1)Nc1ccc2cn[nH]c2c1	x	x	4	x
CC(C)c1ccc2[nH]c(O)c(N=NC(=O)c3cccc(S(=O)(=O)Nc4ccc(Cl)cc4)c3)c2c1	37*	43*	6	1
COc1ccc(NC(=O)CSc2nnc(-c3ccccc3)n2Cc2ccco2)cc1OC	-2	0	1	-1
SMILES	NadD block	GRIN3A LBD mod	rCAG RNA binder	FAS TE block
O=C(NC(CSCc1ccccc1)C(=O)N/N=C/c1ccc(O)cc1O)c1ccc([N+](=O)[O-])cc1 (centres undefined)	14	16*	31	50
CCc1ccc(NC(=O)c2ccc(OC)c([N+](=O)[O-])c2)cc1	-12	12*	1	24
COC(=O)C12OCC34C(CC5C(C)=C(O)C(=O)CC5(C)C3C(O)C1O)OC(=O)C(OC(=O)C=C(C)C)C24 (centres undefined)	1	14*	-1	-11
S=C(Nc1ccc(Cl)c(Cl)c1)NC1CCCCC1	-7	23*	x	28
CCOc1ccc(C(=O)OCC(=O)NC(C)C)cc1	2	0	-3	-7
C=CCN1C(=O)[C@@H](CC(=O)N2CCC(c3ccccc3)CC2)[C@]2(C(=O)OCC)CCCCC/C=C/12	x	x	2	x
C#CCNC(=O)C[C@H]1C(=O)N(CCCOC)C2=CCCCC[C@]21C(=O)OC	x	x	4	x
O=C(NC1CCCCN(Cc2cccc(Cl)c2)C1=O)c1c(F)cccc1F (centres undefined)	x	x	3	x
COc1ccc(C(=O)Nc2cc(-c3ccc(C)cc3)no2)cc1	-4	11*	0	-1
Cc1ccc(NC(=O)N/C=C/c2ccc(Cl)cc2)cc1	4	16*	5	0
O=C(N[C@@H]1C/C=C\C[C@@H](CC(=O)N(CCO)Cc2ccccc2)C(=O)N[C@@H](c2ccccc2)COC1=O)OCC1c2ccccc2-c2ccccc21	17	-4	3	6
